# Assay results: PubChem BioAssay (EPA / NIEHS)
# Results filed as inconclusive are left out. Activity calls are given as the source filed them. Rule for the calls: active = hit-call score of the fitted dose curve at least 0.9, where 1 is the maximum; inconclusive = response in the unintended direction; inactive = score below 0.9.
# Assay: ACEA_ER_80hr: ACEA Biosciences xCELLigence Real-Time Cell Analysis on Estrogen Receptor Agonism for Proliferation (AID 2282667)
# Details: T47D proliferation, impedance (xCELLigence), 80 h
# Experimental: ACEA_ER is a cell-based, single-readout assay that uses T47D, a human breast cell line, with measurements taken at 80 hours after chemical dosing in a 96-well plate, although TO2 (mc0.srcf) used a 384-well plate. Differences in plate size can be ignored given data normalization.ACEA_ER_80hr is one of two assay component(s) measured or calculated from the ACEA_ER assay. It is designed to make measurements of real-time cell-growth kinetics, a form of growth reporter, as detected with electrical impedance signals by Real-Time Cell Electrode Sensor (RT-CES) technology.Data from the assay component ACEA_ER_80hr was analyzed into 1 assay endpoint. This assay endpoint, ACEA_ER_80hr_Positive, was analyzed in the positive analysis fitting direction relative to DMSO as the negative control and baseline of activity. Using a type of growth reporter, measures of the cells for gain-of-signal activity can be used to understand the signaling at the pathway-level as they relate to the gene ESR1. Furthermore, this assay endpoint can be referred to as a primary readout, because this assay has produced multiple assay endpoints where this one serves a signaling function. To generalize the intended target to other relatable targets, this assay endpoint is annotated to the nuclear receptor intended target family, where the subfamily is steroidal.
# The xCELLigence system Multi-E-Plate stations were used to measure the time-dependent response to chemicals. Each compound was tested in an eight-point, 1:4 serial dilution series starting at a maximum final concentration of 100 uM. A maximum starting concentration of 0.5% DMSO was present in the 100 uM chemical samples and was diluted along with the test article dilution series. The screen was performed in biological duplicate using two separate, 96-well, E-Plates 96 for each dilution series (n = 2). Positive controls (MG132 and E2) and a negative control (assay media) were tested in quadruplicate on each testing plate. […] Reference compounds were tested with 8 concentrations with 1:5 serial dilutions. All screening was carried out by ACEA Biosciences, Inc. (San Diego, CA). T-47D cells purchased from ATCC were maintained in RPMI1640 media supplemented with 10% characterized fetal bovine serum (FBS). […] Cells were then detached and seeded in E-Plates 96 in assay medium. After overnight monitoring of growth once every hour, compounds were added to […] cells and remained in the medium until the end of the experiment. Cellular responses were then recorded once every 5 min for the first 5 h, and once every hour for an additional 100 h.
Structure (SMILES),outcome,AC50
O=C(O[C@@H]1Cc2c(O)cc(O)cc2O[C@@H]1c1cc(O)c(O)c(O)c1)c1cc(O)c(O)c(O)c1,inactive,
CC1CCC(C(C)(C)S)C(=O)C1 (stereo not given),inactive,
CO[Si](CCCS)(OC)OC,inactive,
CCCCCCOc1ccc(N)cc1,inactive,
CC(=O)OC1CCCCC1C(C)(C)C (stereo not given),inactive,
CCC(C)c1ccccc1 (stereo not given),inactive,
CC=CC(=O)OCC(C)C,inactive,
COC(OC)(C(=O)c1ccccc1)c1ccccc1,inactive,
O=C(Cl)c1c(Cl)c(Cl)c(C(=O)Cl)c(Cl)c1Cl,inactive,
CC(C)[N+](C)(CCOC(=O)C1c2ccccc2Oc2ccccc21)C(C)C,inactive,
O=C(O)C1CCC(C(=O)O)CC1 (stereo not given),inactive,
CC1(C)CCC[C@]2(C)[C@H]3CC(=O)O[C@]3(C)CC[C@@H]12,inactive,
Cc1c(C(=O)c2c[nH]n(C)c2=O)ccc(S(C)(=O)=O)c1C1=NOCC1,inactive,
O=C(O)c1cc(O)c2ccccc2c1O,inactive,
C/C=C/C=C/CCCCCCCO,inactive,
COC(=O)c1ccccc1C,inactive,
CCOC(=O)c1ccc(C)cc1,inactive,
C=Cc1cccc(C)c1,inactive,
CCCCC1C(=O)N(c2ccccc2)N(c2ccccc2)C1=O,inactive,
Nc1ccc(C(=O)OCCCOC(=O)c2ccc(N)cc2)cc1,inactive,

Structure (SMILES),outcome,AC50
CCCCCCCCCCCCC,inactive,
CCN1CN(CC)CN(CC)C1,inactive,
Cc1c(O)cccc1O,inactive,
CC(C)(CO)COC(=O)C(C)(C)CO,inactive,
CC(C=O)c1ccccc1 (stereo not given),inactive,
CCCCCCCCCCCCCCCCCCOS(=O)(=O)O,,10.5 µM (active)
O=C1c2ccccc2C(=O)c2cc(S(=O)(=O)O)ccc21,inactive,
CN(C)Cc1cc(CN(C)C)c(O)c(CN(C)C)c1,inactive,
O=C(Oc1ccccc1)c1ccccc1C(=O)Oc1ccccc1,inactive,
Cc1ccc(S(=O)(=O)N=C=O)cc1,inactive,
Clc1cc(Cl)c(Cl)c(Cl)c1Cl,inactive,
CCOC(=O)OC(=O)OCC,inactive,
CCCCCOC(=O)CCCCC,inactive,
CCC1(C)C(=O)N(Cl)C(=O)N1Cl (stereo not given),inactive,
CC12CCC(CC1)C(C)(C)O2,inactive,
NNS(=O)(=O)c1ccc(Oc2ccc(S(=O)(=O)NN)cc2)cc1,inactive,
O=C(O)c1ccc2c(c1)C(=O)OC2=O,inactive,
CCc1cccc(C)c1N,inactive,
CC1CC(=O)CC(C)(C)C1 (stereo not given),inactive,
O=C1CCCCC1C1CCCCC1 (stereo not given),inactive,
